Experimental findings from PubChem BioAssay (EPA / NIEHS) are described below.

“And” between values parts separate entries of the source, which are not always exact repeats. Identical values can stand only once. Inconclusive results are not listed. The source made the active and inactive calls. Rule for the calls, unless noted: active = hit-call score of the fitted dose curve at least 0.9, where 1 is the maximum; inactive = score below 0.9.

Assay [1] addresses Nucleoli Translocation, AR (gene 367) (UniProt P10275). Briefly: UPITT_HCI_U2OS_AR_TIF2_Nucleoli_Antagonist: University of Pittsburgh U2OS Androgen Receptor-Transcriptional Intermediary Factor 2 (AR-TIF2) Antagonism High Content Imaging Assay for Nucleoli Translocation (AID 2283997; active = hit-call score of the fitted dose curve at least 0.9, where 1 is the maximum). In a few lines:
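Measured quantity was AR-RFP fluorescence localized to nucleoli in engineered U2OS cells also bearing TIF2-GFP, acquired on automated high-content imagers. Primary testing used 20 uM compound; actives were confirmed in triplicate wells.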

Assay [2] shares this target. Briefly: UPITT_HCI_U2OS_AR_TIF2_Nucleoli_Agonist: University of Pittsburgh U2OS Androgen Receptor-Transcriptional Intermediary Factor 2 (AR-TIF2) Agonism High Content Imaging Assay for Nucleoli Translocation (AID 2283998; active = hit-call score of the fitted dose curve at least 0.9, where 1 is the maximum). In a few lines: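 U2OS cells expressing RFP-tagged human AR and GFP-tagged TIF2; red fluorescence in nucleoli quantified by high-content imaging. Primary screen at 20 uM final (0.2% DMSO); concentration-response 0.195–50 uM (0.5% DMSO), fitted upward versus DMSO.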

Assay [3] concerns the target Ratio of Nucleoli Translocation and Cytoplasm, AR (gene 367) (UniProt P10275). Briefly: UPITT_HCI_U2OS_AR_TIF2_Nucleoli_Cytoplasm_Ratio_Antagonist: University of Pittsburgh U2OS Androgen Receptor-Transcriptional Intermediary Factor 2 (AR-TIF2) Antagonism High Content Imaging Assay for Ratio of Nucleoli Translocation and Cytoplasm (AID 2283999; active = hit-call score of the fitted dose curve at least 0.9, where 1 is the maximum;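 note: antagonists lower the DHT-driven ratio of nucleolar to cytoplasmic red signal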). The procedure, abridged:
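U2OS cells expressing RFP-tagged human AR and GFP-tagged TIF2; compounds tested at 20 uM final (0.2% DMSO) in primary screen, 0.195–50 uM (0.5% DMSO) for concentration response. Readout: nucleolar-to-cytoplasmic red fluorescence ratio by high-content imaging, fitted relative to DHT.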

Assay [4] shares this target. Briefly: UPITT_HCI_U2OS_AR_TIF2_Nucleoli_Cytoplasm_Ratio_Agonist: University of Pittsburgh U2OS Androgen Receptor-Transcriptional Intermediary Factor 2 (AR-TIF2) Agonism High Content Imaging Assay for Ratio of Nucleoli Translocation and Cytoplasm (AID 2284000; active = hit-call score of the fitted dose curve at least 0.9, where 1 is the maximum;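 note: hits raise the red nucleolar to cytoplasm ratio above vehicle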). In a few lines: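 Read-out first: nucleolar-to-cytoplasm ratio of red (AR-RFP) signal, quantified by high-content imaging in U2OS cells co-expressing TIF2-GFP. Activity is scored as signal increase over DMSO. Single-point screening used 20 uM final (0.2% DMSO).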

A short description of assay [5]: CCTE_Harrill_HTTr_Viability_MCF7: CCTE's 6-hour Cell Viability Assessment for the High-Throughput Transcriptomics (HTTr) Platform, in MCF-7 cells cultured in DMEM + 10% fetal bovine serum, Harrill Lab (AID 2284010). In a few lines: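 Membrane integrity was scored by high-content imaging of propidium iodide dye exclusion after a 6 h exposure across an eight-point dilution series. Data were fitted bidirectionally relative to DMSO as negative control and baseline.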

Assay [6] can be described thus: CCTE_Harrill_HTTr_Apoptosis_MCF7: CCTE's 6-hour Apoptosis Assessment for the High-Throughput Transcriptomics (HTTr) Platform, in MCF-7 cells cultured in DMEM + 10% fetal bovine serum, Harrill Lab (AID 2284011). The procedure, abridged:
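MCF-7 cells in DMEM + 10% FBS exposed 6 h to chemicals over an eight-point dilution series. Caspase-3/7 activation imaged by high-content CellEvent Green staining; fitted bidirectionally versus DMSO.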

Assay [7] can be described thus: CCTE_Simmons_MITO_basal_resp_rate: CCTE's HepG2 Seahorse XF Respirometric Screening Assay at Basal Respiratory State, Simmons Lab (AID 2284001). Particulars: actives raise or lower the signal. In a few lines: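 HepG2 respirometry; 7-pt titration 125 nM–100 uM final; kinetic OCR at 6 min intervals for 72 min; n=3 biological, technical singles; DMSO baseline, gain or loss fit; fenpyroximate (decrease) and 2,4-DNP (increase) controls.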

The nature of assay [8]: CCTE_Simmons_MITO_max_resp_rate: CCTE's HepG2 Seahorse XF Respirometric Screening Assay at Maximal Respiratory State [uncoupled], Simmons Lab (AID 2284002). The conditions noted are these: actives raise or lower the signal. The procedure, abridged: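 HepG2 oxygen consumption measured on Seahorse XF after FCCP uncoupling, following test compound injection; 7 concentrations from 125 nM to 100 uM final. Readings every 6 min over 72 min, three biological replicates; bidirectional fit versus DMSO.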

The nature of assay [9]: CCTE_Simmons_MITO_inhib_resp_rate: CCTE's HepG2 Seahorse XF Respirometric Screening Assay at Inhibited Respiratory State [full ETC block], Simmons Lab (AID 2284006). The conditions noted are these: actives raise or lower the signal. In a few lines: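 HepG2 cells on Seahorse XF96; oxygen consumption measured after test compound, then FCCP, then rotenone/antimycin A injections over 72 min. Test chemicals at 7 concentrations, 125 nM–100 uM final. OCR fitted bidirectionally versus DMSO.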

A short description of assay [10]: CCTE_Harrill_HTTr_CellCount_MCF7: CCTE's Cell Proliferation Assessment for the High-Throughput Transcriptomics (HTTr) Platform, Harrill Lab (AID 2284012; active = hit-call score of the fitted dose curve at least 0.9, where 1 is the maximum;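 note: cells exposed to compound for six hours; intended direction is loss of nuclei count meaning fewer cells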). The procedure, abridged: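 MCF-7 cells were exposed for 6 h to an eight-point dilution series; Hoechst-labeled nuclei were counted by high content imaging. Curves were fitted bidirectionally against DMSO as negative control and baseline, with signal loss indicating reduced cell count.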

Assay [11] in a line: CCTE_Shafer_MEA_acute_spike_number: CCTE's Neural Acute Assay for Total Number of Spikes, Shafer Lab (AID 2284008).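 For AC50: curve fitted for decrease in spike count so AC50 reflects inhibitors.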 The procedure, abridged: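 Rat primary cortical neurons on 48-well MEA plates, DIV 13 or 15, at 37 C. 40 min baseline then 40 min with compound (0.03-40 uM); spikes detected at 8x rms noise, expressed as percent change from baseline.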
The nature of assay [12]: CCTE_Shafer_MEA_acute_firing_rate_mean: CCTE's Neural Acute Assay for Mean Firing Rate, Shafer Lab (AID 2284009).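 Note: analyzed for loss of signal so actives lower firing rate relative to DMSO.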 The procedure, abridged: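 Percent change in well-mean firing rate was derived from extracellular spikes detected at 8x rms noise (300-5000 Hz band-pass) before and after a 40-min compound exposure. Cultures were primary rat cortical neurons, tested at 0.03-40 uM.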

The next assay deals with DIO1 (gene 1733). Briefly: CCTE_GLTED_hDIO1: CCTE's human Deiodinase 1 (DIO1) Inhibition Assay, Great Lakes Toxicology and Ecology Division (GLTED) Lab (AID 2283987; active = hit-call score of the fitted dose curve at least 0.9, where 1 is the maximum;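 note: isolated human DIO1 enzyme in a cell-free setup rather than cells; enzyme activity read as free iodide liberated from substrate via Sandell-Kolthoff colorimetry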). In a few lines: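 Cell-free human DIO1 enzyme incubated 3 h with test chemical; iodide freed from substrate then measured by Sandell-Kolthoff absorbance. Run in triplicate; loss of signal relative to DMSO taken as inhibition.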

Chain of Nucleoli Translocation, AR (gene 367) (P10275 whole entry, looked up): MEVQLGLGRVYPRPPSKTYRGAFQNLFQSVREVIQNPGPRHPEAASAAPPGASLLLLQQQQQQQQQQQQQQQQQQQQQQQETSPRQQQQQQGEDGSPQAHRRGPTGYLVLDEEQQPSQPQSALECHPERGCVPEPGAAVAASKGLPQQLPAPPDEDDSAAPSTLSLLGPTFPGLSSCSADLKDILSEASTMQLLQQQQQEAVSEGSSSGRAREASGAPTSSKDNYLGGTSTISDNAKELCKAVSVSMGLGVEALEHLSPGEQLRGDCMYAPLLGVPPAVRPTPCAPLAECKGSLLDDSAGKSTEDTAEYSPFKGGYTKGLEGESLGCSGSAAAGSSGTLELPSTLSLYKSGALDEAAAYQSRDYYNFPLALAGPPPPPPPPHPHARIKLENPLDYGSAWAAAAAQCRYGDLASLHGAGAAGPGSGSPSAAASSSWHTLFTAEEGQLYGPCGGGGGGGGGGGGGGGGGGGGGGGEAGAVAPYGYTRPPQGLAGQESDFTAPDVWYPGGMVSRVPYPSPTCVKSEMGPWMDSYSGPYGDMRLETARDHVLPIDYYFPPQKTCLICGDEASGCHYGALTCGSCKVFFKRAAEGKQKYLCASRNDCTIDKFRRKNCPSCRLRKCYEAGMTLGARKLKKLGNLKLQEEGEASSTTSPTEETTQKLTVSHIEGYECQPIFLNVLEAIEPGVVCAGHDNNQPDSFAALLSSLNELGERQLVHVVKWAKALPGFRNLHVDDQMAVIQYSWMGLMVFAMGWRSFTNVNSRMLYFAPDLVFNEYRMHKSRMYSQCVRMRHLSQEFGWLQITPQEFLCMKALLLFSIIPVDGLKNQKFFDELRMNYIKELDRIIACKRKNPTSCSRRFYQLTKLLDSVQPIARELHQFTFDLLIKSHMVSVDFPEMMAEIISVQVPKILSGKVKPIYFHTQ
Chain of Ratio of Nucleoli Translocation and Cytoplasm, AR (gene 367) (P10275 whole entry, looked up): as above

As for `Cc1ccccc1CO[C@@H]1C[C@@]2(C(C)C)CC[C@]1(C)O2`, the compound was classed as inactive in assay [1], in [2], in [3], in assay [4], in assay [5] and in assay [6].

In the case of `O=C(O)C(F)(F)C(F)(F)C(F)(F)C(F)(F)C(F)(F)C(F)(F)C(F)(F)C(F)(F)F`, the compound was classed as inactive in [7], in assay [8], in assay [9], in assay [5], in assay [6] and in assay [10].

Consider `CC1=C2C[C@H]3[C@@H](CC=C4C[C@@H](O)CC[C@@]43C)[C@@H]2CC[C@]12O[C@@H]1C[C@H](C)CN[C@H]1[C@H]2C`, for which the result in [1], in assay [2], in [3], in [4], in assay [5] and in assay [6] was inactive. For the same compound, the compound was called inactive in assay [10].

By AC50 is commonly meant the concentration giving half of the maximal activity seen. Take `CCC(C)c1cc([N+](=O)[O-])cc([N+](=O)[O-])c1O` (configuration not stated): the values for the concentration at half-maximal activity (AC50) in assay [7] and in assay [8] were 0.329 µM (active) and 16 µM (active), respectively. Further, the outcome in [9], in [11], in [12], in assay [5] and in assay [6] was inactive.

For `Oc1ccc(C(c2ccc(O)cc2)(C(F)(F)F)C(F)(F)F)cc1`, the AC50 in assay [7] was 10.8 µM (active); in [8] it was 21.6 µM (active); in assay [11], 3.17 µM (active); in assay [12], 3.16 µM (active). Further, the result in assay [9], in [5] and in assay [6] was inactive.

Consider `CCC(=O)O[C@H]1CC[C@H]2[C@@H]3CCC4=CC(=O)CC[C@]4(C)[C@H]3CC[C@]12C`, for which the AC50 is 0.00109 µM (active) in assay [2] and 0.000508 µM (active) in assay [4]. For the same compound, the outcome in assay [8], in assay [9], in assay [5] and in assay [6] was inactive.

On to `Oc1c(Cl)c(Cl)c(Cl)c(Cl)c1Cl`, for which the AC50 is 0.451 µM (active) in assay [7] and 16.2 µM (active) in [8]. Further, the compound was called inactive in assay [9], in assay [5], in assay [6] and in assay [10].

As to `CC(c1ccc(O)cc1)(c1ccc(O)cc1)c1ccc(O)cc1`, the AC50 in assay [7] was 14.5 µM (active); in assay [11], 3.97 µM (active); in assay [12], 3.97 µM (active). Moreover, the outcome in assay [8], in assay [9], in assay [5] and in assay [6] was inactive.

For the compound `NS(=O)(=O)C(F)(F)C(F)(F)C(F)(F)C(F)(F)C(F)(F)C(F)(F)C(F)(F)C(F)(F)F`, the AC50 in the assay with DIO1 (gene 1733) is 26.8 µM (active); in assay [1], 82.7 µM (active); in [2], 30.9 µM (active); in assay [4], 32 µM (active); in [7], 34.9 µM (active). The result in [3], in assay [8], in assay [9], in [5] and in [6] was inactive.

For the compound `CC(C)C(=O)OCC(C)(C)C(OC(=O)C(C)C)C(C)C` (configuration not stated), the result in [11] and in assay [12] was inactive.

Turning to `O=C(O)C(F)(F)C(F)(F)C(F)(F)C(F)(F)C(F)(F)C(F)(F)C(F)(F)C(F)(F)C(F)(F)F`, in the assay on DIO1 (gene 1733), the AC50 was 103 µM (active) and 70.6 µM (active). For the same compound, the call in assay [7], in assay [8], in [9], in [5], in [6] and in [10] was inactive.

Regarding `CCCCCCCCOC(=O)c1ccccc1C(=O)OCCCCCCCC`, the result in assay [1], in assay [3], in assay [5], in assay [6] and in assay [10] was inactive.

Take `CC#Cc1cc(C)nc(Nc2ccccc2)n1`: the AC50 in the assay with DIO1 (gene 1733) is 27 µM (active); in assay [11], 4.07 µM (active); in [12], 4.06 µM (active). For the same compound, the result in assay [5], in [6] and in assay [10] was inactive.
